In PubChem BioAssay AID1159580 (chemical genetic matrix, 2015):
Hit rate of the full screen: of about 5,500 compounds, about 2,000 (36%) were called active. Roughly 18% stayed inconclusive and do not appear here. Cut-off read from the data, not from the text of the source: active = normalized growth mostly below about 0.91 (no sharp cut-off); inconclusive = no clear call, values can overlap the other calls; inactive = mostly above about 0.92. The list shows a part of the results.

Test: chemical genetic growth profiling, strain panel (AID 1159580);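 note: tested at 20 µM; growth read once vehicle control cultures reached saturation at 30 °C; 1 = growth at the plate median or of vehicle wells; lower values mean less growth of the strain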
Conditions: growth OD
[1] = S. cerevisiae deletion strains, locus YAL013W, strain DEP1, stronger effect = lower value
[2] = S. cerevisiae deletion strains, locus YBR229C, strain ROT2, stronger effect = lower value
[3] = S. cerevisiae deletion strains, locus YDL101C, strain DUN1, stronger effect = lower value
[4] = S. cerevisiae deletion strains, locus YDR150W, strain NUM1, stronger effect = lower value
[5] = S. cerevisiae deletion strains, locus YEL061C, strain CIN8, stronger effect = lower value
[6] = S. cerevisiae deletion strains, locus YGR078C, strain PAC10, stronger effect = lower value
[7] = S. cerevisiae deletion strains, locus YHR030C, strain SLT2, stronger effect = lower value
[8] = S. cerevisiae deletion strains, locus YHR087W, strain rtc3, stronger effect = lower value
[9] = S. cerevisiae deletion strains, locus YJR043C, strain POL32, stronger effect = lower value
[10] = S. cerevisiae deletion strains, locus YJR075W, strain HOC1, stronger effect = lower value
[11] = S. cerevisiae deletion strains, locus YLR039C, strain RIC1, stronger effect = lower value
[12] = S. cerevisiae deletion strains, locus YLR058C, strain SHM2 (second series), stronger effect = lower value
[13] = S. cerevisiae deletion strains, locus YLR085C, strain ARP6, stronger effect = lower value
[14] = S. cerevisiae deletion strains, locus YLR262C, strain YPT6, stronger effect = lower value
[15] = S. cerevisiae deletion strains, locus YML094W, strain GIM5, stronger effect = lower value
[16] = S. cerevisiae deletion strains, locus YMR219W, strain ESC1, stronger effect = lower value
[17] = S. cerevisiae deletion strains, locus YMR263W, strain SAP30, stronger effect = lower value
[18] = S. cerevisiae deletion strains, locus YMR307W, strain GAS1, stronger effect = lower value
[19] = S. cerevisiae deletion strains, locus YNL128W, strain TEP1, stronger effect = lower value
[20] = S. cerevisiae deletion strains, locus YNL153C, strain GIM3, stronger effect = lower value
[21] = S. cerevisiae deletion strains, locus YNL298W, strain CLA4 (second series), stronger effect = lower value
[22] = S. cerevisiae deletion strains, locus YNL322C, strain KRE1, stronger effect = lower value
[23] = S. cerevisiae deletion strains, locus YNR030W, strain Alg12, stronger effect = lower value
[24] = S. cerevisiae deletion strains, locus YPL055C, strain LGE1, stronger effect = lower value
[25] = S. cerevisiae deletion strains, locus YPL241C, strain CIN2, stronger effect = lower value
[26] = S. cerevisiae deletion strains, locus YPR135W, strain CTF4, stronger effect = lower value
[27] = S. cerevisiae deletion strains, locus YDL134C, strain PPH21, stronger effect = lower value
[28] = S. cerevisiae deletion strains, locus YJL187C, strain SWE1, stronger effect = lower value

Measured: normalized growth

O=C(CSCc1c(F)cccc1Cl)NC1Cc2ccccc2C1
inactive: [1] 0.984 | [2] 0.973 | [3] 0.995 | [4] 0.959 | [5] 0.949 | [6] 0.978 | [7] 0.776 | [8] 0.962 | [9] 0.991 | [10] 0.944 | [11] 0.925 | [12] 0.973 | [13] 0.906 | [14] 0.964 | [15] 0.956 | [16] 0.97 | [17] 0.991 | [19] 0.988 | [20] 0.977 | [21] 0.944 | [22] 0.973 | [23] 0.943 | [24] 0.944 | [25] 0.938 | [26] 0.76
active: [18] 0.628

O=S(=O)(CCN1CCOCC1)c1ccc(Cl)cc1
inactive: [1] 0.995 | [2] 0.982 | [3] 0.967 | [27] 0.993 | [4] 1.01 | [5] 0.993 | [6] 0.983 | [7] 1.06 | [8] 0.982 | [9] 1 | [10] 0.998 | [11] 1 | [12] 0.963 | [13] 0.974 | [14] 1.07 | [15] 0.982 | [16] 0.982 | [17] 0.99 | [19] 0.987 | [20] 1.01 | [21] 0.996 | [22] 0.985 | [23] 0.987 | [24] 0.982 | [25] 0.986 | [26] 1.15 | S. cerevisiae strains, strain wild type, stronger effect = lower value 0.976

Clc1ccc2c(c1)c1ccccc1n2CN1CCOCC1
inactive: S. cerevisiae deletion strains, locus YAR019C, strain CDC15, stronger effect = lower value 0.935 | S. cerevisiae deletion strains, locus YBL105C, strain PKC1, stronger effect = lower value 0.941 | S. cerevisiae deletion strains, locus YBR135W, strain CKS1, stronger effect = lower value 0.925 | S. cerevisiae deletion strains, locus YBR136W, strain MEC1, stronger effect = lower value 0.957 | S. cerevisiae deletion strains, locus YBR160W, strain CDC28, stronger effect = lower value 0.945 | S. cerevisiae deletion strains, locus YDL017W, strain CDC7, stronger effect = lower value 0.938 | S. cerevisiae deletion strains, locus YDL028C, strain MPS1, stronger effect = lower value 0.95 | [3] 0.975 | S. cerevisiae deletion strains, locus YDL108W, strain KIN28, stronger effect = lower value 0.949 | S. cerevisiae deletion strains, locus YDL132W, strain cdc53, stronger effect = lower value 0.918 | S. cerevisiae deletion strains, locus YDL214C, strain PRR2, stronger effect = lower value 0.753 | S. cerevisiae deletion strains, locus YDR052C, strain DBF4, stronger effect = lower value 0.951 | S. cerevisiae deletion strains, locus YDR054C, strain cdc34, stronger effect = lower value 0.926 | S. cerevisiae deletion strains, locus YDR226W, strain ADK1, stronger effect = lower value 0.933 | S. cerevisiae deletion strains, locus YFL009W, strain cdc4, stronger effect = lower value 0.934 | S. cerevisiae deletion strains, locus YFL029C, strain CAK1, stronger effect = lower value 0.917 | S. cerevisiae deletion strains, locus YFR003C, strain YPI1, stronger effect = lower value 0.945 | S. cerevisiae deletion strains, locus YFR019W, strain FAB1, stronger effect = lower value 0.894 | S. cerevisiae deletion strains, locus YFR028C, strain CDC14, stronger effect = lower value 0.952 | S. cerevisiae deletion strains, locus YGR052W, strain FMP48, stronger effect = lower value 0.603 | S. cerevisiae deletion strains, locus YHR079C, strain IRE1, stronger effect = lower value 0.79 | S. cerevisiae deletion strains, locus YHR082C, strain KSP1, stronger effect = lower value 0.764 | S. cerevisiae deletion strains, locus YHR205W, strain SCH9, stronger effect = lower value 0.714 | S. cerevisiae deletion strains, locus YIL147C, strain SLN1, stronger effect = lower value 0.944 | S. cerevisiae deletion strains, locus YJL095W, strain BCK1, stronger effect = lower value 0.724 | S. cerevisiae deletion strains, locus YJL128C, strain PBS2, stronger effect = lower value 0.921 | S. cerevisiae deletion strains, locus YJL157C, strain FAR1, stronger effect = lower value 0.722 | S. cerevisiae deletion strains, locus YJR016C, strain ILV3, stronger effect = lower value 0.943 | S. cerevisiae deletion strains, locus YJR066W, strain TOR1 (second series), stronger effect = lower value 0.738 | S. cerevisiae deletion strains, locus YJR066W, strain TOR1, stronger effect = lower value 0.619 | S. cerevisiae deletion strains, locus YKL101W, strain HSL1, stronger effect = lower value 0.728 | S. cerevisiae deletion strains, locus YKL193C, strain SDS22, stronger effect = lower value 0.916 | S. cerevisiae deletion strains, locus YLR133W, strain CKI1, stronger effect = lower value 0.776 | S. cerevisiae deletion strains, locus YML070W, strain DAK1, stronger effect = lower value 0.748 | S. cerevisiae deletion strains, locus YMR001C, strain CDC5, stronger effect = lower value 0.92 | S. cerevisiae deletion strains, locus YMR205C, strain PFK2 (second series), stronger effect = lower value 0.757 | S. cerevisiae deletion strains, locus YMR277W, strain FCP1, stronger effect = lower value 0.929 | S. cerevisiae deletion strains, locus YNL006W, strain LST8, stronger effect = lower value 0.934 | S. cerevisiae deletion strains, locus YNL020C, strain ARK1, stronger effect = lower value 0.771 | S. cerevisiae deletion strains, locus YNL161W, strain CBK1, stronger effect = lower value 0.928 | S. cerevisiae deletion strains, locus YNL183C, strain NPR1, stronger effect = lower value 0.658 | S. cerevisiae deletion strains, locus YNL207W, strain RIO2, stronger effect = lower value 0.914 | S. cerevisiae deletion strains, locus YNL222W, strain SSU72, stronger effect = lower value 0.927 | S. cerevisiae deletion strains, locus YOL078W, strain AVO1, stronger effect = lower value 0.93 | S. cerevisiae deletion strains, locus YOL136C, strain PFK27, stronger effect = lower value 0.72 | S. cerevisiae deletion strains, locus YOR231W, strain MKK1, stronger effect = lower value 0.834 | S. cerevisiae deletion strains, locus YOR329C, strain SCD5, stronger effect = lower value 0.934 | S. cerevisiae deletion strains, locus YPL153C, strain RAD53, stronger effect = lower value 0.786 | S. cerevisiae deletion strains, locus YPL209C, strain IPL1, stronger effect = lower value 0.939 | S. cerevisiae deletion strains, locus YPR025C, strain CCL1, stronger effect = lower value 0.934 | S. cerevisiae deletion strains, locus YPR106W, strain ISR1, stronger effect = lower value 0.94 | S. cerevisiae deletion strains, locus YPR111W, strain DBF20, stronger effect = lower value 0.939 | S. cerevisiae deletion strains, strain NNK1, stronger effect = lower value 0.949 | S. cerevisiae deletion strains, strain TSCII, stronger effect = lower value 0.912
active: S. cerevisiae deletion strains, locus YDR477W, strain SNF1, stronger effect = lower value 0.541 | S. cerevisiae deletion strains, locus YER123W, strain YCK3, stronger effect = lower value 0.588 | S. cerevisiae deletion strains, locus YER133W, strain GLC7, stronger effect = lower value 0.641 | S. cerevisiae deletion strains, locus YGR040W, strain KSS1, stronger effect = lower value 0.592 | S. cerevisiae deletion strains, locus YGR092W, strain DBF2, stronger effect = lower value 0.208 | [7] 0.679 | S. cerevisiae deletion strains, locus YKL048C, strain ELM1, stronger effect = lower value 0.696 | S. cerevisiae deletion strains, locus YKL067W, strain YNK1, stronger effect = lower value 0.709 | S. cerevisiae deletion strains, locus YKL203C, strain TOR2, stronger effect = lower value 0.598 | S. cerevisiae deletion strains, locus YLR113W, strain HOG1, stronger effect = lower value 0.755 | S. cerevisiae deletion strains, locus YLR403W, strain SFP1, stronger effect = lower value 0.612 | S. cerevisiae deletion strains, locus YNL307C, strain MCK1 (second series), stronger effect = lower value 0.602 | S. cerevisiae deletion strains, locus YOR061W, strain CKA2, stronger effect = lower value 0.558 | S. cerevisiae deletion strains, locus YOR119C, strain RIO1, stronger effect = lower value 0.501 | S. cerevisiae deletion strains, locus YPL031C, strain PHO85, stronger effect = lower value 0.545 | S. cerevisiae deletion strains, locus YPL204W, strain HRR25, stronger effect = lower value 0.641 | S. cerevisiae deletion strains, locus YPL256C, strain CLN2, stronger effect = lower value 0.823

COc1ccc2c(c1)c(CC(=O)N1CCOCC1)c(C)n2C(=O)c1ccc(Cl)cc1
inactive: S. cerevisiae deletion strains, locus YAL040C, strain CLN3, stronger effect = lower value 0.996 | S. cerevisiae deletion strains, locus YCL061C, strain MRC1 (second series), stronger effect = lower value 1.01 | S. cerevisiae deletion strains, locus YDR363W, strain ESC2, stronger effect = lower value 1.03 | S. cerevisiae deletion strains, locus YER002W, strain NOP16, stronger effect = lower value 0.998 | [6] 1.01 | S. cerevisiae deletion strains, locus YGR229C, strain SMI1, stronger effect = lower value 1 | [17] 1.01 | S. cerevisiae deletion strains, locus YNL175C, strain NOP13, stronger effect = lower value 1.01 | S. cerevisiae deletion strains, locus YNL197C, strain WHI3, stronger effect = lower value 1.01 | S. cerevisiae deletion strains, locus YNL224C, strain SQS1, stronger effect = lower value 0.993 | [22] 1.01 | S. cerevisiae deletion strains, locus YOR083W, strain WHI5 (second series), stronger effect = lower value 0.999 | [25] 1.01

O=C(O)c1ccc(N=Cc2ccc3c(c2)OCO3)cc1
inactive: [1] 1 | [2] 0.991 | [3] 0.983 | [4] 0.879 | [5] 1.01 | [6] 0.994 | [7] 0.999 | [8] 1 | [28] 0.985 | [9] 0.997 | [10] 0.979 | S. cerevisiae deletion strains, locus YKL190W, strain CNB1, stronger effect = lower value 1 | [11] 0.991 | [12] 0.99 | [13] 1.05 | [14] 0.998 | [15] 1 | [16] 0.988 | [18] 1.02 | [19] 1.04 | [20] 0.98 | [21] 1.04 | [22] 0.991 | [23] 1.01 | S. cerevisiae deletion strains, locus YOL006C, strain TOP1, stronger effect = lower value 1.04 | [24] 0.984 | [25] 0.992 | [26] 0.997

O=C(O/N=C\c1ccc2c(c1)OCO2)c1ccccc1Br
inactive: [2] 0.949 | [3] 0.961 | [4] 0.872 | [8] 0.928 | [28] 0.964 | [9] 0.926 | [10] 0.935 | [12] 0.973 | [16] 0.959 | [20] 0.959 | [22] 0.95
active: [1] 0.907 | [27] 0.827 | [5] 0.844 | [6] 0.927 | [7] 0.315 | [11] 0.491 | [13] 0.465 | [14] 0.577 | [15] 0.815 | [17] 0.892 | [21] 0.826 | [23] 0.857 | [24] 0.728 | [25] 0.834 | [26] 0.591
